Assay outcomes as filed in PubChem.
G9a block = inhibitors of human histone lysine methyltransferase G9a | Q96KQ7 | G9a H3K9 monomethylation, AlphaScreen, 2 h | Potency, µM (doses to about 102 µM), without a hit: top-dose activity, negative = inhibition, hits mostly inhibitors | 8.8% of 350,000 active; further: on the % scale 0 is the no-effect control and ±100 the full control effect; nearly all actives have a fitted effect of over 75% in size
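AlphaScreen detection with an anti-monomethyl H3K9 antibody quantified product after a 2 h room-temperature reaction containing 500 nM biotinylated H3K9 peptide, 20 µM SAM and 20 nM enzyme, which had been preincubated 15 min with compound.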
BAZ2B inh = BAZ2B (human) inhibition; Q9UIF8; AlphaScreen BAZ2B-H3K14Ac peptide displacement; Potency, µM (series often up to 114 µM), for the others: at the top dose activity change, negative = inhibition, usual class: inhibitors; 4.4% of 360,000 active; AID 504333; further: on the % scale 0 is the no-effect control and ±100 the full control effect; nearly all actives have a fitted effect of over 60% in size
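Inhibition is scored as reduced AlphaScreen emission. The BAZ2B/b-H3(5-23)K14Ac complex (50 nM each) in PBS pH 7.4, 0.01% Tween-20 meets compound (up to 110 uM) for 30 min at RT before bead addition.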
VDR inhibitor = inhibitors of human vitamin D receptor; VDR-SRC2-3 peptide fluorescence polarization, 2 h; P11473; AID 504847; 0.93% of 400,000 active; Potency, µM, for the others: max response, negative = inhibition, hits mostly inhibitors; further: on the % scale 0 is the no-effect control and ±100 the full control effect
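Reagent solutions, kept cold and dark, are dispensed first; compounds are then pinned in at 23 nl, plates briefly spun, and incubated 2 h at ambient temperature. Inhibition of VDR–SRC2-3 peptide binding is read by fluorescence polarization.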
JMJD2A Tudor = JMJD2A Tudor domain (human) inhibition. 4.4% of 390,000 active. AID 504339. AlphaScreen JMJD2A-Tudor / H3K4me3 peptide binding. Potency, µM (titrated, usually from 114 µM), for the others: at the top dose activity change, negative = inhibition, hits mostly inhibitors; further: on the % scale 0 is the no-effect control and ±100 the full control effect; nearly all actives have a fitted effect of over 50% in size
PLK1 PBD block = PLK1 (human) polo-box domain binding inhibition; 2.8% of 360,000 active; Plk1 PBD binding of FITC phosphopeptide, fluorescence polarization; P53350; Potency, µM, inactives show max response, negative = inhibition, usual class: inhibitors; further: series mostly up to about 57 µM; on the % scale 0 is the no-effect control and ±100 the full control effect; nearly all actives have a fitted effect of over 65% in size
Target sequence (P53350 whole entry, looked up, the tested form may be a part): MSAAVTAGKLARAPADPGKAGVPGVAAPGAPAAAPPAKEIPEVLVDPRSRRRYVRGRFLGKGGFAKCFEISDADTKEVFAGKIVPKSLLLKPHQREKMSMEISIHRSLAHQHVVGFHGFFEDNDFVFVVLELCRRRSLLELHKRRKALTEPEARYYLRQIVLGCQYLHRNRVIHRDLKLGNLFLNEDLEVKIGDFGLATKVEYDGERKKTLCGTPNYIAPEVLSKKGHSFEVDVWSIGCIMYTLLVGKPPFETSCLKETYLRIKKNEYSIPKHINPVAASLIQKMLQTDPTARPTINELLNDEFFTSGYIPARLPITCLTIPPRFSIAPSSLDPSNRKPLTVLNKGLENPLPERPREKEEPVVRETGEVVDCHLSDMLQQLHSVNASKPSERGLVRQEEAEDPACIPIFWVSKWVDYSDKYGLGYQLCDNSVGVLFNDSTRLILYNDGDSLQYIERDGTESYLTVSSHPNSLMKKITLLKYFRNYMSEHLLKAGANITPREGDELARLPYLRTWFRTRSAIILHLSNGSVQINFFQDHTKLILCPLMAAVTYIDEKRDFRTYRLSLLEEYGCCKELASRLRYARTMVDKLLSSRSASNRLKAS
HP1b binding inh = inhibitors of HP1-beta chromodomain binding to methylated histone tails. P83916. AlphaScreen HP1-beta / biotin-H3K9me3 peptide binding. Potency, µM (series often up to 114 µM), for inactives: top-dose activity change, negative = inhibition, hits mostly inhibitors. 0.56% of 390,000 active; further: nearly all actives have a fitted effect of over 70% in size
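HP1-beta protein (50 nM final) preincubated 30 min at room temperature with biotinylated H3(1-18)K9me3 peptide (50 nM) in PBS pH 7.4, 0.01% Tween-20, then compound added for 30 min. AlphaScreen streptavidin donor/nickel chelate acceptor beads (10 ug/mL final), 30 min dark, luminescence read.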
* hit, by the source's call; [ ] = dose if it differs, or a comment. Most compounds without a hit are left out; they make up all but 11% or so of the library. The call rests on the fitted dose curve; in most records, active means well fitted curve in the direction sought with a large enough effect; inconclusive means small, poorly fitted or top-dose-only effect, or another doubt; inactive means no such curve, though single readings can be large; an effect the other way counts as inactive or inconclusive. Potency means the concentration at half of the fitted maximal effect.

For Cc1cc(-c2ccc(F)cc2)nc2cc(C(N)=O)nn12 the results were G9a block 56µM*, BAZ2B inh -7%, VDR inhibitor -7%, JMJD2A Tudor -27%, PLK1 PBD block -18% and HP1b binding inh -2%.
`COc1ccccc1Nc1nc(N)nc(CN2CCN(Cc3ccc4c(c3)OCO4)CC2)n1` gave G9a block 17%[12.7 µM], BAZ2B inh inconclusive, VDR inhibitor 3%, JMJD2A Tudor -18%, PLK1 PBD block 7% and HP1b binding inh 21%.
Screening COc1ccc(-c2ccc3ncnc(NCC4CCCO4)c3c2)cc1OC (stereo not drawn) returned JMJD2A Tudor -35%.
`O=C(O)c1ccc(Nc2nc(-c3ccc([N+](=O)[O-])cc3)nc3ccccc23)cc1` gave G9a block 7%, BAZ2B inh 50µM*, VDR inhibitor 7%, JMJD2A Tudor inconclusive, PLK1 PBD block inconclusive and HP1b binding inh -8%.
For C=CCn1c(-c2csc(-c3ccccc3)n2)n[nH]c1=S the results were G9a block 1.8µM*, BAZ2B inh 1%, VDR inhibitor -11%, JMJD2A Tudor -18%, PLK1 PBD block -23% and HP1b binding inh 34%.
`CN(C)S(=O)(=O)c1cccc(NC(=O)COC(=O)COc2ccc(Br)cc2)c1` gave G9a block 14%[12.7 µM], BAZ2B inh 0%, VDR inhibitor -19%, JMJD2A Tudor -17%[11.4 µM], PLK1 PBD block 27µM* and HP1b binding inh 12%.
`Cc1cc(C)cc(NC(=S)N(Cc2ccc(Cl)cc2)Cc2ccc(C(=O)O)cc2)c1` gave G9a block 19%, BAZ2B inh inconclusive, VDR inhibitor -20%, JMJD2A Tudor -23%, PLK1 PBD block -8% and HP1b binding inh 20%.
CCc1c(CN2CCN(c3ccc(F)cc3)CC2)csc1C was read as G9a block inconclusive, BAZ2B inh -27%, VDR inhibitor 9%, JMJD2A Tudor -34% and HP1b binding inh 25%.
For CCc1nnc(NC(=O)C2COc3ccccc3O2)s1 (stereo not drawn) the results were G9a block -2%[12.7 µM], BAZ2B inh -2%, VDR inhibitor -4%, JMJD2A Tudor -15%, PLK1 PBD block -5% and HP1b binding inh 49%.
`COc1ccc(NC(=S)Nn2cnnc2)cc1OC` gave G9a block 4µM*, BAZ2B inh -33%, VDR inhibitor -18%, JMJD2A Tudor 18µM*, PLK1 PBD block 15µM* and HP1b binding inh inconclusive.
For CC(Sc1nnnn1C)C(=O)Nc1ccc(Oc2ccccc2)cc1 (stereo not drawn) the results were G9a block 27%[59 µM], BAZ2B inh 15%, VDR inhibitor 11%, JMJD2A Tudor -11%, PLK1 PBD block -4% and HP1b binding inh 33%.
O=C(CCCC(=O)c1ccc(O)cc1)c1ccc(O)cc1 was read as G9a block 19%[2.33 µM], BAZ2B inh -3%, VDR inhibitor -13%, JMJD2A Tudor -4%, PLK1 PBD block 6% and HP1b binding inh 22%.
For CCC(C)Oc1cc(-c2ccnc(Nc3cccc(Cl)c3)n2)ccn1 (stereo not drawn) the results were G9a block 4%[12.7 µM], BAZ2B inh 52%, VDR inhibitor inconclusive, JMJD2A Tudor inconclusive, PLK1 PBD block 24µM* and HP1b binding inh 59%.
`CCCn1c(CCc2ccccc2)n[nH]c1=S` gave G9a block 40µM*, BAZ2B inh 8%, VDR inhibitor -9%, JMJD2A Tudor 4.5µM*, PLK1 PBD block -5% and HP1b binding inh 16%.
O=C(NCCN1CCOCC1)N1c2ccccc2Sc2ccccc21 was read as G9a block 23%, BAZ2B inh 10%, VDR inhibitor -13%, JMJD2A Tudor -18%, PLK1 PBD block -2% and HP1b binding inh 28%.
CCNC(=O)c1cnc2sc(N3CCC(C)CC3)nn2c1=O was read as G9a block -5%[59 µM], BAZ2B inh -5%, VDR inhibitor 9%, JMJD2A Tudor -7% and HP1b binding inh 10%.
For CC1(C(=O)NS(=O)(=O)C2CC2)CCN(C(=O)c2ccccc2F)C1 (stereo not drawn) the results were PLK1 PBD block -11%.
Screening CCN(CC)CCCOc1nc(C)nc2c1oc1ccccc12 returned G9a block 35µM*, BAZ2B inh inconclusive, VDR inhibitor -17%, JMJD2A Tudor -19%, PLK1 PBD block -2% and HP1b binding inh 18%.
For C=CCn1c(SCC(=C)C)nc2c1c(=O)[nH]c(=O)n2C the results were G9a block 34%[12.7 µM], BAZ2B inh 7%, VDR inhibitor -7%, JMJD2A Tudor -18%, PLK1 PBD block inconclusive and HP1b binding inh 9%.
COc1ccc(CCNC2CC(C)N(C)CC2C)cc1OC (stereo not drawn) was read as G9a block 45µM*, BAZ2B inh 4%, VDR inhibitor -3%, JMJD2A Tudor -3%, PLK1 PBD block -4% and HP1b binding inh 35%.
For Cc1ccc(-c2nnc(SCC(=O)Nc3ccc(S(=O)(=O)N4CCCCCC4)cc3)o2)cc1 the results were G9a block 22%, BAZ2B inh 21%, VDR inhibitor 13%, JMJD2A Tudor -1%, PLK1 PBD block -1% and HP1b binding inh 22%.
Screening CCn1c(Cc2c(C)[nH]c3ccccc23)n[nH]c1=S returned G9a block 1.8µM*, BAZ2B inh -35%, VDR inhibitor 15%, JMJD2A Tudor 4µM*, PLK1 PBD block -3% and HP1b binding inh 15%.
CC(=O)c1ccccc1Oc1cc(NN2CCCCC2)c([N+](=O)[O-])cc1[N+](=O)[O-] was read as G9a block 28µM*, BAZ2B inh 32µM*, VDR inhibitor -23%, JMJD2A Tudor inconclusive, PLK1 PBD block -12% and HP1b binding inh 9%.
`CCOC(=O)/C=C(C)/C=C/C=C(C)/C=C/c1c(C)cc(OC)c(C)c1C` gave G9a block 41%[12.7 µM] and VDR inhibitor -7%.
O=[N+]([O-])c1ccccc1CSc1ccccn1 was read as G9a block 50µM*, BAZ2B inh -2%, VDR inhibitor -1%, JMJD2A Tudor -15%, PLK1 PBD block inconclusive and HP1b binding inh -13%.
Screening C#CCOCCOCCOCCNc1nc(N2CCN(C(=O)CCCCCCCCCCNC(=O)Cn3cc(CCCCCN)nn3)CC2)nc(N2CCN(C(=O)CCCCCCCCCCNC(=O)[C@@H](CCC(=O)O)n3cc(CCCCCN)nn3)CC2)n1 returned G9a block 7%[2.33 µM], BAZ2B inh -32%, VDR inhibitor -11%, JMJD2A Tudor inconclusive, PLK1 PBD block -2% and HP1b binding inh 20%.
Screening NNC(=O)C(=O)NCCCN1CCOCC1 returned G9a block 56µM*, BAZ2B inh -29%, VDR inhibitor 1%, JMJD2A Tudor inconclusive, PLK1 PBD block -3% and HP1b binding inh 15%.
